Results on 88 compounds are retold here after PubChem BioAssay AID1851 (National Center for Advancing Translational Sciences (NCATS), 2009).

Among all 16,000 compounds or so, about 5,100 (32%) were called active. About 25% were inconclusive and are not listed. Calls follow the shape of the dose curve; as a rule, active = well fitted curve in the direction sought with a large enough effect; inconclusive = small, poorly fitted or top-dose-only effect, or effect the other way; inactive = no such curve, though single readings can be large or run the other way. The list shows a part of the results.
% is scaled to controls: 0 for no effect and ±100 for the full control effect.

The assay deals with Cytochrome P450 3A4 (Homo sapiens) (UniProt P08684). In words: Cytochrome panel assay with activity outcomes. The following applies: recombinant CYP, pro-luciferin dealkylation, luminescence, p450-cyp3a4; series mostly up to 57.1 µM.
Sequence of Cytochrome P450 3A4 (Homo sapiens) (P08684 whole entry, looked up): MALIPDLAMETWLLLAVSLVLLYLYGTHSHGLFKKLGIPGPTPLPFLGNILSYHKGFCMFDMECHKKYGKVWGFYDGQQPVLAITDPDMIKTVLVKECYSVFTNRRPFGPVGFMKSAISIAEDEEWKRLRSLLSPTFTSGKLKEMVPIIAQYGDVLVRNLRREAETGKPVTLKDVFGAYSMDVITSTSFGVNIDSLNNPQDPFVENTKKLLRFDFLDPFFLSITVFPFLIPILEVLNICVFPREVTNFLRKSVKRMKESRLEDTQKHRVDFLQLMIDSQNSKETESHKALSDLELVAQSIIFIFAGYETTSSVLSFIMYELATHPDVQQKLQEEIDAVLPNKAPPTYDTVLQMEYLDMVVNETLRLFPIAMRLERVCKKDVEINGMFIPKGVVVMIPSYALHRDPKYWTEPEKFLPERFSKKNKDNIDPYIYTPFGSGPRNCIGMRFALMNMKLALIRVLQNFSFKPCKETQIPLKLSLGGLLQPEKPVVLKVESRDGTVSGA
As to `COc1cccc(-c2cc(NCc3cccs3)ncn2)c1`, the AC50 is 7.94 µM (active). The same measure, in the same setting: in the case of `O=C(Nc1cc2c(oc1=O)CCCC2=O)c1ccc(Cl)cc1` it was “inactive”; in that of `CCC(C#CCN1CCCCC1)(CC)OCCC#N`, “inactive”; in that of `Cc1nc2cnc(Oc3cccc(Cl)c3)nc2n(C2CC2)c1=O`, “inactive”. On to `CCCCCCCCCCCCCCCC(=O)NC[C@@H](COP(=O)([O-])OCC[N+](C)(C)C)OCC`, for which the AC50 was 25.1 µM (active).

`COC(=O)CSC(C(=O)Nc1ccc(C)c(C)c1)c1ccccc1` (stereo not drawn): the AC50 is 3.98 µM (active).

Take `O=C(Nc1ccc(S(=O)(=O)N2CCCCC2)cc1)c1ccc(CN2CCc3ccccc3C2)cc1`: the AC50 result is “inactive”. Take `Clc1cccc(Cl)c1NC1=NCCN1`: the AC50 result is “inactive”. `Cc1ccc(/C=C/c2ccc(=O)n(Cc3ccc(Cl)cc3Cl)n2)cc1`: the AC50 entry was “inactive”. As to `O=C(CNC(=O)c1cccs1)NCC(=O)OCc1ccc(Cl)cc1`, the AC50 was 25.1 µM (active). In the case of `O=C(CCC(=O)Nc1ccccc1)NNC(=O)c1cccs1`, the activity, negative = inhibition is 9.11% [at 2.29 µM] (inactive). As for `Cc1noc(C)c1-c1nccc(NCc2ccccc2)n1`, the AC50 was 5.01 µM (active). Regarding `CC(Sc1nc(-c2ccccc2)cc(C(F)(F)F)n1)C(=O)N1CCCCC1` (stereo not drawn), the AC50 was 7.08 µM (active). The same measure, in the same setting: in the case of `C=C(C)C1Cc2nc(N)nc(C)c2C1` (stereo not drawn) it was “inactive”. As to `O=C(CN(C(=O)CSc1nc2ccccc2o1)c1cccc(F)c1)NC1CCCCC1`, the AC50 was 12.6 µM (active). The same measure, in the same setting: the same measure for `O=c1cnc2cncnc2n1Cc1ccccc1Cl`: “inactive”. `COc1cccc(C(=O)Nc2nc3c(s2)CN(C)CC3)c1`: the AC50 result was “inactive”.

Regarding `Fc1ccc(CN(C2=NCCN2)c2c(Cl)cccc2Cl)cc1`, the AC50 result is “inactive”. Take `COc1ccccc1OCc1ccc(C(=O)N(C)C)o1`: the activity, negative = inhibition is 4.32% [at 2.29 µM] (inactive). Turning to `N#Cc1cccc(-c2nccc(NCc3cccnc3)n2)c1`, the half-maximal activity concentration (AC50) was 0.794 µM (active). On the same count and under the same terms, the same measure for `COc1ccccc1CNC(=O)CCN1C(=O)COc2ccc(C)cc21`: 11.2 µM (active); for `O=c1c2ccccc2nc(-c2ccc(Br)cc2)n1Cc1ccccc1`: “inactive”.

In the case of `Cc1ccc(-n2nc3ccc(NC(=O)c4ccc5c(c4)OCO5)cc3n2)cc1`, the AC50 was 8.91 µM (active).

For the compound `CC(C)=NOCc1ccc(-c2cc(-c3ccccc3)no2)cc1`, the activity, negative = inhibition was 5.94% [at 11.4 µM] (inactive). On to `O=C(Nc1c(C(=O)N2CCOCC2)cnn1-c1ccccc1)c1ccco1`, for which the AC50 entry was “inactive”.

On to `Cc1ccccc1/C=N\NC(=O)c1csnn1`, for which the AC50 result was “inactive”. `CS(=O)(=O)N1CCC2(CCCN(c3ncccn3)C2)CC1`: the AC50 result is “inactive”. Still for that read-out and setting: in the case of `CCNc1ncc2nc(CCc3ccccc3)c(=O)n(C3CC3)c2n1` it was 15.8 µM (active); in that of `CCN(CC)c1nc(Nc2ccccc2)nc(Oc2ccc(C(=O)OC)cc2)n1`, “inactive”; in that of `O=C(Nc1nc2ccc(F)cc2s1)C1CCCO1` (stereo not drawn), “inactive”. For the compound `COc1ccc(S(=O)(=O)Nc2ccc(F)cc2)c(C)c1C`, the AC50 is 10 µM (active). On to `CC1(C)Cc2c(C#N)c(SCc3ccccc3)nc(N3CCOCC3)c2CO1`, for which the AC50 is 25.1 µM (active). On to `CN(Cc1cccc2ccccc12)Cc1cccc2ccccc12`, for which the activity, negative = inhibition is -53.9% [at 11.4 µM] (inactive).

Regarding `O=[N+]([O-])c1cccnc1N1CCCCC1`, the AC50 entry is “inactive”. Same read-out and setting: in the case of `Cc1ccc2nc(SCc3nc4c(cnn4-c4ccccc4)c(=O)[nH]3)[nH]c2c1` it was 10 µM (active). Take `Cc1cccc(CSCCNC(=O)c2ccc(N(C)S(=O)(=O)c3ccccc3)cc2)c1`: the AC50 was 3.98 µM (active).

On to `O=C(NNS(=O)(=O)c1cc(Cl)cc(Cl)c1)c1sccc1-n1cccc1`, for which the AC50 is 7.94 µM (active). `Nc1ncnc2c1ncn2CCCCC(=O)O`: the activity, negative = inhibition is -8.48% [at 11.4 µM] (inactive).

Turning to `CCC(=O)[C@@]1(C)[C@H](C)C[C@@H]2[C@@H]3CCC4=CC(=O)C=C[C@@]4(C)[C@H]3[C@H](O)C[C@]21C`, the activity, negative = inhibition is -6.68% [at 25.6 µM] (inactive).

With `COC(=O)CSc1nnc(C)n1-c1cccc(OC)c1`, the AC50 entry is “inactive”. As to `CCOc1ccccc1NC(=O)CCC(=O)O`, the AC50 entry was “inactive”. With `Nc1ncnc2c([C@@H]3O[C@@H](CO)[C@H](O)[C@@H]3O)nsc12`, the activity, negative = inhibition was -0.156% [at 11.4 µM] (inactive).

`C[C@]12CC[C@H]3c4ccc(OC[C@H]5CO5)cc4CC[C@H]3[C@H]1CC[C@@H]2O`: the activity, negative = inhibition is 11.8% [at 11.4 µM] (inactive). Regarding `NC(=O)C1CCN(C(=O)OCc2ccccc2)CC1`, the AC50 entry was “inactive”. For the compound `CSc1nc(Oc2ccc(=O)[nH]n2)nc(N(C)C)n1`, the AC50 entry was “inactive”. In the case of `Cc1ccc(C(=O)Nc2cccc(-c3cnc4ccccc4n3)c2)cc1`, the AC50 was 2.24 µM (active). For the compound `Cc1ccc(Sc2c([N+](=O)[O-])ncn2C)cc1`, the activity, negative = inhibition is 11.7% [at 2.29 µM] (inactive). As for `Cc1ccccc1C(=O)Nc1ccc(C(=O)NNC(=O)CCCOc2ccc(Cl)cc2Cl)cc1`, the activity, negative = inhibition was -18.9% [at 2.29 µM] (inactive). In the case of `CC(C)CC(=O)N1CCC(N2CCN(c3ccccc3)CC2)CC1`, the activity, negative = inhibition is 6.02% [at 2.29 µM] (inactive). For the compound `COc1ccc(-n2c(=O)c(-c3cccs3)nc3cncnc32)cc1`, the AC50 result is “inactive”.

Turning to `C[C@@]12CC[C@@H]3c4ccc(O)cc4CC[C@H]3[C@H]1C[C@@H](O)[C@H]2O`, the AC50 entry was “inactive”. On to `CN1CCc2[nH]nc(-c3n[nH]c4c3CN(C)CC4)c2C1`, for which the activity, negative = inhibition is -6.16% [at 11.4 µM] (inactive).

`Cc1ccc(S(=O)(=O)N[C@H](CO)C(=O)O)cc1`: the activity, negative = inhibition is -3.82% [at 11.4 µM] (inactive). As for `C[C@@](N)(Cc1ccc(O)cc1)C(=O)O`, the AC50 entry is “inactive”. For `Cc1nc2nc(C)c(CCC(=O)NCCCN3CCN(c4cccc(Cl)c4)CC3)c(C)n2n1`, the AC50 result was “inactive”. Turning to `Clc1cccc(Cl)c1CSc1nnc(/C=C/c2ccccc2)o1`, the activity, negative = inhibition is -16.1% [at 11.4 µM] (inactive). In the case of `CCC/C=C(\CCC)C(NC(=O)C(C)(C)C)c1ccc(C(=O)OC)cc1` (stereo not drawn), the AC50 is 10 µM (active). As to `COC(=O)c1sccc1-c1ccc(C(=O)Nc2cccnc2)o1`, the AC50 was 14.1 µM (active). For `O=C(Cn1nc(C(F)F)cc1C(F)F)N/N=C/c1ccc2c(c1)OCO2`, the AC50 was 5.01 µM (active). As for `O=C(O)[C@@H](O)[C@@H](O)[C@@H](O)[C@@H](O)C(=O)O` (tested in a mixture with another compound), the AC50 entry is “inactive”. Take `Cc1oc(-c2cccs2)[n+]([O-])c1C`: the AC50 result was “inactive”. Consider `O=S(=O)(N/N=C/c1ccc2c(c1)OCCO2)c1ccc(Cl)cc1`, for which the AC50 is 14.1 µM (active). For the compound `Cc1cccc(C(CC(=O)N2CCCC2)c2ccccc2)c1O` (stereo not drawn), the AC50 was 2.51 µM (active). `CCOc1cc2[nH]c(=O)n(CCC(=O)NCc3ccc(OC)cc3)c(=O)c2cc1OCC`: the AC50 is 3.55 µM (active). As for `CCOC(=O)c1cc2sc(C)cc2n1CC(=O)N1CCN(C(=O)c2ccco2)CC1`, the AC50 is 14.1 µM (active).

On to `CC1CCc2c(C(=O)Nc3nccs3)csc2C1` (stereo not drawn), for which the activity, negative = inhibition is -19.8% [at 11.4 µM] (inactive). Regarding `CCOC(=O)C(C)(C)[C@H](O)C(C)C`, the activity, negative = inhibition was 2.08% [at 11.4 µM] (inactive). With `CC1(C)CC(=O)C2=C(C1)Nc1cc3c(cc1C2c1ccc(F)cc1)OCO3` (stereo not drawn), the half-maximal activity concentration (AC50) was 1 µM (active).

As for `Cc1cc(NCCO)c2ccccc2n1`, the AC50 result is “inactive”.

On to `Cc1[nH]n2c(=O)c3c(nc2c1-c1cccc2ccccc12)CCC3`, for which the AC50 result is “inactive”. Still for that read-out and setting: in the case of `CN(C)c1ccc(-c2nc(N(C)C)c3ccccc3n2)cc1` it was 12.6 µM (active). For the compound `CCOC(=O)C1(C(=O)O)NC(=O)CC1c1ccccc1` (stereo not drawn), the AC50 entry was “inactive”.

Take `COC(=O)c1cc(NC(=O)N2c3ccccc3Sc3ccccc32)cc(C(=O)OC)c1`: the AC50 is 7.94 µM (active). As for `O=C(CSc1nnc(CNc2ccc(F)cc2)o1)N1c2ccccc2Sc2ccccc21`, the half-maximal activity concentration (AC50) was 7.08 µM (active). Regarding `CC(C)(CC(=O)N1CCN(c2ccc(Cl)cc2)CC1)CC1=NS(=O)(=O)c2ccccc2N1`, the AC50 is 2.51 µM (active). As to `CC1(C)Oc2ccc(C#N)cc2[C@H](N2CCCC2=O)[C@H]1O`, the AC50 result is “inactive”. Take `O=C(c1cnccn1)N1CCC2(CC1)CN(c1ccncc1)C2`: the AC50 entry was “inactive”.

As to `COc1ccccc1NC(=O)c1nn(-c2cccc(C(F)(F)F)c2)ccc1=O`, the AC50 is 20 µM (active). `O=C(CSCc1cccc(Br)c1)N/N=C/c1ccc2c(c1)OCO2`: the AC50 was 3.98 µM (active).

Turning to `COc1ccccc1NC(=O)CCN1C(=O)C2CC=C(Cl)CC2C1=O` (stereo not drawn), the concentration at half-maximal activity (AC50) was 14.1 µM (active). Consider `CCCc1c(OCCCOc2ccc(OCC(=O)O)cc2)ccc(C(C)=O)c1O`, for which the AC50 result was “inactive”. Turning to `COC(=O)c1ccccc1NC(=O)C(CCS(C)(=O)=O)NC(C)=O` (stereo not drawn), the AC50 result was “inactive”. In the case of `CCN(CC)CC#CCC(C)(c1ccccc1)c1ccccc1`, the activity, negative = inhibition was -27.1% [at 2.29 µM] (inactive).

`COc1ccc(NC(=O)CN2CCN(CC(=O)Nc3ccccc3Cl)CC2)cc1`: the AC50 is 10 µM (active). On the same count and under the same terms, the same measure for `C=CC1=C(C)C2=Cc3c(C=C)c(C)c4[n]3[Sn+2][n]3c(c(C)c(CCC(=O)O)c3=CC3=NC(=C4)C(C)=C3CCC(=O)O)=CC1=N2`: “inactive”; for `COc1ccc2c(c1)c(CC(=O)N1CCOCC1)c(C)n2C(=O)c1ccc(Cl)cc1`: 5.01 µM (active). Take `CCOC(=O)CCN1C(=O)[C@H]2[C@H]3[C@H](O)[C@H](O)C/C(=N/OC/C=C(\C)CCC=C(C)C)[C@@H]3CC[C@@H]2C1=O`: the activity, negative = inhibition is -25.9% [at 11.4 µM] (inactive). In the case of `COc1c(/C=N/Nc2nc(N3CCCCC3)nc(N3CCCCC3)n2)cccc1[N+](=O)[O-]`, the AC50 was 3.98 µM (active).

Broadly, the AC50 is the midpoint of the concentration-response curve, whichever way the signal moves.
